What was measured:
[1] = target: T1, Ephrin type-B receptor 1 (Homo sapiens) (UniProt P54762); conditions: at 10 µM
T1 sequence (whole entry): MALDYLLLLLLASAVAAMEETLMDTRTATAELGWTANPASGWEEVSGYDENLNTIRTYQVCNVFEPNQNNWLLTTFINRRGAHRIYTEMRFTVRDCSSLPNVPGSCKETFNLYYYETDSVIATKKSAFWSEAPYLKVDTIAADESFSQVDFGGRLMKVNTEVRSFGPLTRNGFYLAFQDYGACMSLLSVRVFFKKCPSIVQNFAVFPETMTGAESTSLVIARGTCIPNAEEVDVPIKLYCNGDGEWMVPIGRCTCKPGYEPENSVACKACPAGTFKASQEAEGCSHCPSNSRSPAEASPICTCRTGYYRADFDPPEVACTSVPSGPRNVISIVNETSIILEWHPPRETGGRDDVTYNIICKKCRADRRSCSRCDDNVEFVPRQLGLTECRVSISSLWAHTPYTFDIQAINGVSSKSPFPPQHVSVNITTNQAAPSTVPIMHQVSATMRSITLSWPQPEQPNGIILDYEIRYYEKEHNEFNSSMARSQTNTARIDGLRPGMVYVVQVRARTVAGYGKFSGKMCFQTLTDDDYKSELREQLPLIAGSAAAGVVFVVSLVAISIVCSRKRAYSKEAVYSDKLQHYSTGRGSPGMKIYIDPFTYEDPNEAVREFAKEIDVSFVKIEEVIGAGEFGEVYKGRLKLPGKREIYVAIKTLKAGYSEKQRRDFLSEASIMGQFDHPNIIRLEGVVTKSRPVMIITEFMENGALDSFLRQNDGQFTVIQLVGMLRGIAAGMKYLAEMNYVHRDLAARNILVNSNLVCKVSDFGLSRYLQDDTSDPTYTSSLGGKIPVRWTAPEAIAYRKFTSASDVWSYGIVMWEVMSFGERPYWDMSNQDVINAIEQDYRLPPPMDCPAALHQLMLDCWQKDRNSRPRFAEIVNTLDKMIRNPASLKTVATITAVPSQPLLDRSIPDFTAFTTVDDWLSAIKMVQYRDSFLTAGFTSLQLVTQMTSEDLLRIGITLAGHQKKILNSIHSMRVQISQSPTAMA

[2] = target: T2, Ephrin type-B receptor 2 (Homo sapiens) (UniProt P29323); conditions: at 1 µM
T2 sequence (whole entry): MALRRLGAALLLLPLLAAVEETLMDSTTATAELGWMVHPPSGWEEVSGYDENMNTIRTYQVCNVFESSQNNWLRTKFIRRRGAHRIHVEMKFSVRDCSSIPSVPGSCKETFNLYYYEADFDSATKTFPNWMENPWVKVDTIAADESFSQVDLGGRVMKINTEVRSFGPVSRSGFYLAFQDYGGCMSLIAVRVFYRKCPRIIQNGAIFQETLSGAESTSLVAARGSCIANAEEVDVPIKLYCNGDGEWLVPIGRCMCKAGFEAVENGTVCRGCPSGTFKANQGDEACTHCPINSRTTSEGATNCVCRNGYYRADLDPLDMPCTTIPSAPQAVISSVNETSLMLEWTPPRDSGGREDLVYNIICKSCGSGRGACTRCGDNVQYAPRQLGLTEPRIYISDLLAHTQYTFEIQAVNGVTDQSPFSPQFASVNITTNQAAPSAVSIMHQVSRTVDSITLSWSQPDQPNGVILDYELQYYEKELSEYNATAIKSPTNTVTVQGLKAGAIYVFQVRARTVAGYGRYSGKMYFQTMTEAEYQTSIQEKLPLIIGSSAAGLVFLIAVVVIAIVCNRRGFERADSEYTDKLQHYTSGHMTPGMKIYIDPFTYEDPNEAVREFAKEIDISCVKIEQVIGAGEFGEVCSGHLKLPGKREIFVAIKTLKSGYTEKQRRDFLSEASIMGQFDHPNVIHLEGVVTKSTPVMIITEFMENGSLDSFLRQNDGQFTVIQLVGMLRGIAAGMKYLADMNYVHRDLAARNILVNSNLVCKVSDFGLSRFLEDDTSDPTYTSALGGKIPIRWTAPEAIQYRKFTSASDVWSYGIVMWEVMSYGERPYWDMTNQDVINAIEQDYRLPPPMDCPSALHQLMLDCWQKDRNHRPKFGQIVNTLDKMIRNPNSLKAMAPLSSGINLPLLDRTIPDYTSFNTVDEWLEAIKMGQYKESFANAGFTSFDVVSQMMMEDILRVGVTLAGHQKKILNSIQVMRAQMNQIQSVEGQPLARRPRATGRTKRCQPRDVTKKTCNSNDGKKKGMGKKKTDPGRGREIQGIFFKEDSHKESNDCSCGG

[3] = target: T2, Ephrin type-B receptor 2 (Homo sapiens); conditions: at 10 µM
[4] = target: T3, Ephrin type-B receptor 3 (Homo sapiens) (UniProt P54753); conditions: at 1 µM
T3 sequence (whole entry): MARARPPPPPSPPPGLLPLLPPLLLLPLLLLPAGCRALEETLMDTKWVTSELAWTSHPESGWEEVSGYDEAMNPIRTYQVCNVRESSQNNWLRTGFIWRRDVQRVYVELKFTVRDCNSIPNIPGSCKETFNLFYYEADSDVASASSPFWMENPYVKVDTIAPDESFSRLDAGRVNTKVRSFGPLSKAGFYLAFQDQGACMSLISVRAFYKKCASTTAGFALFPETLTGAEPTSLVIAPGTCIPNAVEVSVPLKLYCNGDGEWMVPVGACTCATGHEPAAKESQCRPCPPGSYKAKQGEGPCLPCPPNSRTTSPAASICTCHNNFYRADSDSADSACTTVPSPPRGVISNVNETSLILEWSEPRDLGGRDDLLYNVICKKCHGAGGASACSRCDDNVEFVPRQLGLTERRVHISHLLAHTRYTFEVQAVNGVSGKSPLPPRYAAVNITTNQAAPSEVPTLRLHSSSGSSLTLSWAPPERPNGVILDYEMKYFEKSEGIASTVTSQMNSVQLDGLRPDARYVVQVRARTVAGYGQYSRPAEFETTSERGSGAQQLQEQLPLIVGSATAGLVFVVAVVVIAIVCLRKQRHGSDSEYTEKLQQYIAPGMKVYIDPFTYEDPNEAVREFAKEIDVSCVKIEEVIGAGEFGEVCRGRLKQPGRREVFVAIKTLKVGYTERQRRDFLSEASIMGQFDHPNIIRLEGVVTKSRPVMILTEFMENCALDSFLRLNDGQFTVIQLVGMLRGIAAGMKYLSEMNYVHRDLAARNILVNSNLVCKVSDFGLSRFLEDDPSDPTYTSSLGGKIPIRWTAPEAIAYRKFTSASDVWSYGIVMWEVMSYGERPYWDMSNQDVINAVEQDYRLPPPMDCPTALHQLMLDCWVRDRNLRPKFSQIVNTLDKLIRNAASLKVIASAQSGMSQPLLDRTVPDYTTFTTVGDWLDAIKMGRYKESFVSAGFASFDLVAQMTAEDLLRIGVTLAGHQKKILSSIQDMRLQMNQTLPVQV

[5] = target: T3, Ephrin type-B receptor 3 (Homo sapiens); conditions: at 10 µM
[6] = target: T4, Ephrin type-B receptor 4 (Homo sapiens) (UniProt P54760); conditions: at 1 µM
T4 sequence (whole entry): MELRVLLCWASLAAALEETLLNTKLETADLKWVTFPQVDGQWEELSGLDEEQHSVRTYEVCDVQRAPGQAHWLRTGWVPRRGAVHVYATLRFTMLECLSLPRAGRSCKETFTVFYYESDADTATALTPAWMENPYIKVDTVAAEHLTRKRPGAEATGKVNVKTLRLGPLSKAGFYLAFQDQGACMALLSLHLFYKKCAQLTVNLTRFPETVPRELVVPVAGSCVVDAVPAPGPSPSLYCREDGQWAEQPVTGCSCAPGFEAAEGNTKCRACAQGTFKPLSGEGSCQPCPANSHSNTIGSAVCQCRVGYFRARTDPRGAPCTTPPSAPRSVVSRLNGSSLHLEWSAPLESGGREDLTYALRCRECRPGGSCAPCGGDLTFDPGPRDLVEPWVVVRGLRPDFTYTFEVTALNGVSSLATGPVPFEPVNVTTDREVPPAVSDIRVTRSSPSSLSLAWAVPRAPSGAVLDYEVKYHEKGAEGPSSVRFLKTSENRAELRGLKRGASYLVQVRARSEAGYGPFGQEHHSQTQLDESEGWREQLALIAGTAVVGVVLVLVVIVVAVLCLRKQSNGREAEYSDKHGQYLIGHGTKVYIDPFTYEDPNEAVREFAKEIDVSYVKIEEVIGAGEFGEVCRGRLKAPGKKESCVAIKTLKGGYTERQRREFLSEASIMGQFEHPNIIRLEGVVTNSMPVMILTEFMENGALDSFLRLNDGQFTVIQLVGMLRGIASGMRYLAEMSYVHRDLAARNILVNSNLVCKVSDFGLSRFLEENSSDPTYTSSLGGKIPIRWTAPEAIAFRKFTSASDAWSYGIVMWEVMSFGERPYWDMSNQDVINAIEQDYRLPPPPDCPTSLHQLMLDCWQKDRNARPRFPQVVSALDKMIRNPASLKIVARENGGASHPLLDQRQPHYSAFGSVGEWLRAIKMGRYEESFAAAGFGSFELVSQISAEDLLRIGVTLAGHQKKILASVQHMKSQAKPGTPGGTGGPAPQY

[7] = target: T4, Ephrin type-B receptor 4 (Homo sapiens); conditions: at 10 µM
[8] = target: Receptor tyrosine-protein kinase erbB-4 (Homo sapiens) (UniProt Q15303); conditions: at 1 µM
[9] = target: Receptor tyrosine-protein kinase erbB-4 (Homo sapiens) (UniProt Q15303); conditions: at 10 µM
[10] = target: Focal adhesion kinase 1 (Homo sapiens) (UniProt Q05397); conditions: at 1 µM
Chain of Focal adhesion kinase 1 (Homo sapiens) (Q05397 2-1052 limits assumed): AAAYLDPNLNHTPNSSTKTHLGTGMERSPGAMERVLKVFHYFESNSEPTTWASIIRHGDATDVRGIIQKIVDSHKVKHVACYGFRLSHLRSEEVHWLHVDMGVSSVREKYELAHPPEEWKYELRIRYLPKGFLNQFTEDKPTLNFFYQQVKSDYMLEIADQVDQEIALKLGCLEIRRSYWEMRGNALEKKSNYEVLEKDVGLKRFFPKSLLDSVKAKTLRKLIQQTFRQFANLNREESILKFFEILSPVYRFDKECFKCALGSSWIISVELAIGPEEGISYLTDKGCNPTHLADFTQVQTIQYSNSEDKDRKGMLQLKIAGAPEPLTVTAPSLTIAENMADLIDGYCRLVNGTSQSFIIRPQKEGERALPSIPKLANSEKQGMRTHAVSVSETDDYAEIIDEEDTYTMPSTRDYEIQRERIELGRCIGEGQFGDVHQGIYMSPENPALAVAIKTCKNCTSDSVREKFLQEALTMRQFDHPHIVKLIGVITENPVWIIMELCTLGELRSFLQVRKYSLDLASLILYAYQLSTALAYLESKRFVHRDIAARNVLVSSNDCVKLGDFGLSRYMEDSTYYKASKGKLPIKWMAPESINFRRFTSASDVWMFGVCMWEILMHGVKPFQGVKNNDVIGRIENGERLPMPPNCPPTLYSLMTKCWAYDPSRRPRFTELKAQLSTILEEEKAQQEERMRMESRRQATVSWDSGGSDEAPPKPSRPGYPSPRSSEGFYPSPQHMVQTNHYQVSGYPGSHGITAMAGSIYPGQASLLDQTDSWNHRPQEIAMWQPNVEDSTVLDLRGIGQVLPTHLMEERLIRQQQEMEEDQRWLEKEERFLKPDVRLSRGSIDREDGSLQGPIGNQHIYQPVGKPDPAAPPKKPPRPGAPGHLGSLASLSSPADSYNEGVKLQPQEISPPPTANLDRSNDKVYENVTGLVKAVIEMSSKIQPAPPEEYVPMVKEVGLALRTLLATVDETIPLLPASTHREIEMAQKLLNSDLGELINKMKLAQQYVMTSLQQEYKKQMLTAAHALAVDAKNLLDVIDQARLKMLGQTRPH

Chain of Receptor tyrosine-protein kinase erbB-4 (Homo sapiens) (Q15303 whole entry): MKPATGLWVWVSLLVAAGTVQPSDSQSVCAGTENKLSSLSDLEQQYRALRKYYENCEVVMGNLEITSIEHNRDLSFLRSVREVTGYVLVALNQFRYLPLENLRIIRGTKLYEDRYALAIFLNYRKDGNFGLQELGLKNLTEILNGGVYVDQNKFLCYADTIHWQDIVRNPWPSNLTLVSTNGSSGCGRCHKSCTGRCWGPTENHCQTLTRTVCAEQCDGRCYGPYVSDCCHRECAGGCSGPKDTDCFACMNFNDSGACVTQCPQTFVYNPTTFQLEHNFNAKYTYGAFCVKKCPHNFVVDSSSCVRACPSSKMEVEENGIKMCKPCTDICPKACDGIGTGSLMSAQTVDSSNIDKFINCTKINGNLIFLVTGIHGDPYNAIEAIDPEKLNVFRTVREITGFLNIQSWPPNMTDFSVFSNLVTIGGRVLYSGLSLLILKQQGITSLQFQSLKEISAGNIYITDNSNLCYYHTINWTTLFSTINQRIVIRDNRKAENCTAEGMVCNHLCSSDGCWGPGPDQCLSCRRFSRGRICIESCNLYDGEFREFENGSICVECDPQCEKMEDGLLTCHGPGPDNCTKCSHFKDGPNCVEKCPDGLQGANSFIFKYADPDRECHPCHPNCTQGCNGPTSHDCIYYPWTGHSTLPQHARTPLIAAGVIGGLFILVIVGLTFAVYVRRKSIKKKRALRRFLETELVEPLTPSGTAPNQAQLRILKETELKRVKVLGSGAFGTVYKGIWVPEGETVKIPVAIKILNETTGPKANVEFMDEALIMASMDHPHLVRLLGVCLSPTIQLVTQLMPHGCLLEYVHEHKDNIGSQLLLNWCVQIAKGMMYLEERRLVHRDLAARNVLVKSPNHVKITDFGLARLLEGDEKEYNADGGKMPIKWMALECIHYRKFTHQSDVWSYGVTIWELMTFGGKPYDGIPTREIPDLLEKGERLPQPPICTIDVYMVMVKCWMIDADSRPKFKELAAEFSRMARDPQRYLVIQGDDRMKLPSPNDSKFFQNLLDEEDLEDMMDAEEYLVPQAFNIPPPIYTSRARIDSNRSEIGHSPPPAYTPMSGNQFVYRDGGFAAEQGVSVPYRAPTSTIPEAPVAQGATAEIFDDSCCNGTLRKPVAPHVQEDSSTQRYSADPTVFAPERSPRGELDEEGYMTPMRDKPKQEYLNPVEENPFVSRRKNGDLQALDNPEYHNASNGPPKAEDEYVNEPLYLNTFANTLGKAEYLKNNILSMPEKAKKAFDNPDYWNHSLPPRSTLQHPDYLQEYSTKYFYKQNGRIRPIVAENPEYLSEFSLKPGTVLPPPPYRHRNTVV

**Q.** For `O=C(O)c1ccc2c3c1cccc3c(=O)n1c3ccccc3nc21`, which residual activity [1] is on record?
**A.** The residual activity was 98%.

**Q.** What about the residual activity [2] of the same compound?
**A.** Its residual activity is 105%.

**Q.** What about the residual activity [3] of the same compound?
**A.** The residual activity was 108%.

**Q.** And the residual activity [4]?
**A.** The residual activity was 98% (inactive).

**Q.** What about the residual activity [5] of the same compound?
**A.** The residual activity was 110%.

**Q.** And the residual activity [6]?
**A.** Its residual activity is 102%.

**Q.** What about the residual activity [7] of the same compound?
**A.** Its residual activity is 100%.

**Q.** What about the residual activity [8] of the same compound?
**A.** The residual activity was 105%.

**Q.** What about the residual activity [9] of the same compound?
**A.** The residual activity was 95%.

**Q.** And the residual activity [10]?
**A.** The residual activity was 112%.

Reference: ChEMBL document CHEMBL2218924, “A broad activity screen in support of a chemogenomic map for kinase signalling research and drug discovery” (Biochem J, 2013)
